A3A deaminase: APOBEC3A ssDNA deaminase inhibitors, primary screen, selectivity assay for APOBEC3G inhibitor project, biochemical, FAM/TAMRA oligo cleavage fluorescence; inhibition, % at 20 µM; DNA dC->dU-editing enzyme APOBEC-3A (Homo sapiens), P31941; AID 493011, 2011; 330,000 compounds, 0.41% hits; recombinant A3A, FAM/TAMRA ssDNA deamination fluorescence;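 active = at least 40% inhibition at 20 µM here, with at most 30% in a related deaminase screen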;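 note: plate controls were A3A with DMSO for no effect and wells lacking A3A enzyme for full effect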
Target sequence (P31941 whole entry, looked up): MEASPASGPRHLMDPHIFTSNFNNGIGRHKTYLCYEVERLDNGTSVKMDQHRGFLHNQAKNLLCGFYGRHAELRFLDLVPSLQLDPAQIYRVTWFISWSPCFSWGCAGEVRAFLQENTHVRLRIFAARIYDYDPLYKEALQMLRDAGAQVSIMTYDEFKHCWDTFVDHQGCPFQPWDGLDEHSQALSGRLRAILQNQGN
CendR NRP1 mod: modulators of CendR peptide binding to NRP-1, primary screen, biochemical, fluorescence polarization, uHTS | FAM-RPARPAR peptide binding to NRP-1 | 360,000 compounds, 0.85% hits | inhibition, % at 25 µM | AID 602438, 2012 | Neuropilin-1 (Homo sapiens), O14786;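 active = inhibition or corrected inhibition above about 18%, plus a signal ratio from 0.5 to 1.5, limit read from the data, passing the limit was not always enough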
ADAM10 inh: human ADAM10 inhibitors, primary screen, biochemical, QFRET, HTS. Disintegrin and metalloproteinase domain-containing protein 10 (Homo sapiens), O14672. recombinant ADAM10, EDANS/DABCYL FRET peptide cleavage, 3 h. inhibition, % at 7 µM. 370,000 compounds, 0.62% hits;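 active = inhibition above a per-campaign cutoff equal to the mean of compounds falling between control-based bounds plus 3 SD, cut at about 20% in these data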;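 note: 0% = DMSO wells while the 100% control is not disclosed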
ADAM17 inh: ADAM17 inhibitors, primary screen, biochemical, QFRET; Disintegrin and metalloproteinase domain-containing protein 17 (Homo sapiens), P78536; recombinant ADAM17, EDANS/DABCYL FRET peptide cleavage; inhibition, % at 6.95 µM; 370,000 compounds, 0.83% hits; AID 720648, 2013;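 active = inhibition above the mean of compounds lying between control limits plus 3 SD, set per campaign, cut at about 8.5% in these data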;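 note: 0% = DMSO-only wells as the low control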
APOBEC3G inh: APOBEC3G DNA deaminase inhibitors, primary screen, biochemical, fluorescence, single-stranded DNA substrate, uHTS | DNA dC->dU-editing enzyme APOBEC-3G (Homo sapiens), Q9HC16 | recombinant A3G, ssDNA deamination FAM/TAMRA fluorescence | inhibition, % at 20 µM | 330,000 compounds, 0.28% hits | AID 493012, 2011;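 active = inhibition of at least 40% at 20 µM, with no more than 30% in the related APOBEC3A deaminase screen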;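 note: plate controls were DMSO wells with A3G for no effect and wells lacking A3G enzyme for full effect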
Target sequence (Q9HC16 whole entry, looked up): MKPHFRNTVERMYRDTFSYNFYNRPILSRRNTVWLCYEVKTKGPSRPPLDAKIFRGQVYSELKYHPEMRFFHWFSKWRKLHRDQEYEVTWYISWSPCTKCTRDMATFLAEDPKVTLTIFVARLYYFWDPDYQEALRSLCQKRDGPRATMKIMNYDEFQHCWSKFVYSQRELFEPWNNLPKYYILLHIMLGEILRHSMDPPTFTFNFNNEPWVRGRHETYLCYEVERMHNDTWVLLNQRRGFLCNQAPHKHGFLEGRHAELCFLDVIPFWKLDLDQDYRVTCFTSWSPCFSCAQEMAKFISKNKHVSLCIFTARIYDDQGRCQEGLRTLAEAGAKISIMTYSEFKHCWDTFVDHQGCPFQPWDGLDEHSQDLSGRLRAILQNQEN
ADAM10 ctr: ADAM10 inhibitors, counter-screen for ADAM17 exosite inhibitor project, biochemical, FRET, human ADAM10 | shares compounds with ADAM17 inh | recombinant ADAM10, EDANS/DABCYL FRET peptide cleavage, 3 h | inhibition, % at 6.95 µM | 2,900 compounds, 47% hits | AID 743256, 2014;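 active = mean inhibition over the triplicate runs exceeds the activity threshold set in the earlier primary screen, cut at about 20% in these data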;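 note: 0% = DMSO wells and 100% = marimastat wells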
ADAM17 confirm: ADAM17 inhibitors, hit retest, confirmation, biochemical, QFRET peptide cleavage; shares compounds with ADAM17 inh; recombinant ADAM17, EDANS/DABCYL QFRET peptide cleavage; inhibition, % at 6.95 µM; 2,900 compounds, 65% hits;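 active = mean inhibition across replicates above the hit cutoff set in the primary screen, cut at about 8.5% in these data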;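 note: 0% = DMSO wells and 100% = marimastat wells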
* marks the source's active call; other numbers are inactive results; i = inactive; . = not tested or not shown. A selection: hits, their analogues and other compounds. The true share with any hit is near 2.4%.

SMILES	A3A deaminase	CendR NRP1 mod	ADAM10 inh	ADAM17 inh	APOBEC3G inh	ADAM10 ctr	ADAM17 confirm
Cc1[nH]c2ccccc2c1CC(=O)Nc1ccc(Oc2cccnc2)cc1	.	.	-7.2	-1.2	.	.	.
COc1ccc(/C=C/S(=O)(=O)NCc2ccc(F)cc2)c(CNC(=O)OC(C)(C)C)c1	.	.	8.1	1.4	.	.	.
O=C(NC(NC(=S)Nc1c(Cl)cccc1Cl)C(Cl)(Cl)Cl)OCc1ccccc1 (centres undefined)	-1.4	9.6	14.5	12.4*	-5.5	32.5*	16.4*
CCC(=O)N1CCN(c2ccnc3cc(Cl)ccc23)CC1	2.8	-6.0	-8.3	-2.6	1.6	.	.
N#CC(C#N)=C1C=C2C=C(N3CCCCCC3)CCC2CC1 (centres undefined)	.	136.2	-15.4	9.7*	.	-0.4	5.2
N#CC1CCN(c2nc(-c3ccc(Br)cc3)cs2)CC1	.	.	1.9	1.6	.	.	.
O=S(=O)(N[C@@H]1CCCC[C@@H]1N1CCOCC1)c1ccc(Cl)cc1	.	.	-1.4	-2.9	.	.	.
COc1ccc(-c2nnc(SCC(=O)Nc3ccc(C)cc3)n2C)cc1	-0.7	-0.3	-2.7	-2.2	-3.7	.	.
CC1(C)CC(=O)N(CC(=O)N2CCN(Cc3ccc4c(c3)OCO4)CC2)c2ccccc2S1(=O)=O	.	.	-1.2	-2.6	.	.	.
Brc1cc2ccccc2[n+](Cc2ccccc2)c1	-5.2	-3.3	-5.5	-4.7	-8.2	.	.
CC(C)C(=O)N1CCN(c2ccc(NC(=O)c3cccs3)cc2Cl)CC1	0.5	0.9	10.9	9.1*	-5.1	8.1	6.1
Cc1ccc(CN2CC(N3CCC[C@@H]3C)CS2(=O)=O)cc1 (some centres undefined)	.	.	-7.0	-4.6	.	.	.
O=C1N[C@@H](c2ccccc2)COC(=O)[C@@H](Cc2ccc(F)cc2)CC/C=C/C[C@@H]1CC(=O)N(CCO)Cc1ccccc1	-1.6	0.1	27.2*	10.1*	-4.3	30.8*	14.7*
O=C(CN1C(=O)NC2(CCCCCCC2)C1=O)Nc1cccc(Br)c1	2.4	8.4	8.6	9.4*	0.5	19.9*	12.3*
O=C(N/N=C/c1ccc(OC(F)F)cc1OC(F)F)c1ccc(Br)cc1	-2.8	6.6	6.5	2.4	-10.3	.	.
CCc1ccc(OC)c(S(=O)(=O)Nc2ccc(Cc3ccncc3)cc2)c1	-0.5	-5.2	11.6	9.2*	-3.2	11.6	8.6
CC(=O)Nc1nc2ncccn2c1-c1ccc(C)cc1	.	.	i	-339.1	.	.	.
CN(C)S(=O)(=O)c1cccc(NC(=O)c2cc(-c3cccs3)nn2-c2cccc(Cl)c2)c1	2.0	-8.0	13.4	12.5*	-0.9	14.3	11.8*
O=C(NC(Nc1nc2ccc([N+](=O)[O-])cc2s1)(C(F)(F)F)C(F)(F)F)c1ccccc1Cl	-1.4	-40.1	16.0	10.7*	-2.3	22.4*	12.8*
COc1cc(C(=O)OCn2nnc3ccccc3c2=O)cc(OC)c1OC	0.3	6.1	0.7	-0.6	-0.4	.	.
O=C1N[C@H](Cc2ccccc2)COC(=O)[C@H](Cc2ccc(F)cc2)CC/C=C/C[C@H]1CC(=O)N(CCO)Cc1ccccc1	-0.6	-5.3	6.6	8.7*	-0.5	20.6*	11.0*
COc1ccc(NS(=O)(=O)c2cc(NC(=O)c3cccs3)ccc2N2CCCC2)cc1	1.4	1.2	19.0	9.1*	1.3	18.5	11.1*
Cc1ccccc1OCC(=O)N/N=C/c1ccc([N+](=O)[O-])o1	1.7	-14.4	-14.0	0.9	-6.2	.	.
Cc1c(Cl)cccc1Nc1nc(N)nc(CSc2nc3ccccc3s2)n1	-1.1	13.5	16.3	9.5*	-4.3	19.6	11.0*
CCn1nc(C)c(/C=N/NC(=S)Nc2ccc(Cl)cc2Cl)c1C	-1.2	-6.8	16.6	8.7*	-4.8	9.1	3.4
SMILES	A3A deaminase	CendR NRP1 mod	ADAM10 inh	ADAM17 inh	APOBEC3G inh	ADAM10 ctr	ADAM17 confirm
COc1ccc(C2=Nn3c(nnc3-c3ccccc3F)SC2)cc1OC1CCOC1 (centres undefined)	2.0	4.1	0.0	-0.2	23.3	.	.
C[C@H]1Cn2cnc(C(=O)N3CCN(c4ccccc4)CC3)c2C(=O)N1	.	.	-8.1	0.6	.	.	.
Cc1cc2c(c(=O)o1)[C@@]1(C(=O)N(C)c3ccc([N+](=O)[O-])cc31)C1=C(CCCC1=O)O2	.	.	4.1	8.7*	.	0.0	3.9
O=C(NC(Cc1ccccc1)C(=O)N1CCCCC1)c1ccccc1 (centres undefined)	-1.1	-5.9	2.1	9.3*	-7.9	8.1	5.3
COC(=O)[C@@]12C[C@@H](CC(=O)NCc3ccccc3)C(=O)N(Cc3cccc4ccccc34)C1=CCC(C)(C)C2	.	-3.5	17.0	9.1*	.	14.8	6.2
COc1cc(C(=O)Nc2ccncc2)c([N+](=O)[O-])cc1OC	-3.1	1.4	2.3	2.0	-4.0	.	.
Cn1c(=O)c2[nH]c(N=NN3CCCCC3)nc2n(C)c1=O	.	18.4	2.3	-1.4	.	.	.
COc1ccc(F)cc1S(=O)(=O)Nc1ccc(C)cc1	-5.4	1.9	6.5	10.7*	-5.4	13.3	6.8
COc1ccc(/C=N/NC(=O)c2ccc(NC(=O)c3cccc([N+](=O)[O-])c3)cc2)c(OC)c1	-1.7	-2.8	2.6	-1.2	-2.7	.	.
COC(=O)[C@@]12C[C@@H](CC(=O)NCCCCc3ccccc3)C(=O)N(Cc3cccc4ccccc34)C1=CCC(C)(C)C2	.	5.5	-2.5	-0.1	.	.	.
c1ccc(-c2nnc(-c3c[nH]c4ccccc34)nc2-c2ccccc2)cc1	4.2	-2.0	15.9	8.7*	-0.2	14.4	8.8*
COc1cccc(CNC(=O)CCS(=O)(=O)c2ccc3c(c2)NC(=O)CS3)c1	-4.0	-6.6	0.6	8.7*	-7.1	-8.7	-0.1
COC(=O)[C@]1(C#N)CC(=O)N(Cc2ccc(Cl)cc2)[C@@H]1c1ccc(OC)cc1	.	.	-2.6	0.6	.	.	.
O=C1N[C@@H](c2ccccc2)COC(=O)[C@@H](Cc2ccc(F)cc2)CC/C=C/C[C@H]1CC(=O)N(CCO)Cc1ccccc1	-2.5	-4.9	3.9	1.5	-7.1	.	.
CCCC/C=C1/[C@@H](CC)N(Cc2ccc(OC)cc2OC)C2=N[C@@H](c3ccccc3)CC(=O)N21	.	.	9.5	3.6	.	.	.
